From ChEMBL document CHEMBL4513216, “Probing the Open Global Health Chemical Diversity Library for Multistage-Active Starting Points for Next-Generation Antimalarials” (ACS Infect Dis, 2020) come the findings set out here.

Among all 65,000 compounds or so, about 2,100 (3.2%) showed an effect of 50% or more. The median lay at about -52%. Many of the other results were omitted from the sample, so strong results are more common in it than they were.

The assay relates to Plasmodium falciparum. Kind of assay: Screen against P. falciparum Asexual Blood Stage (ABS), at 5uM. It counts as functional, Dd2. To be noted: tested at 5 uM.
For `Cc1cc(C)nc(N(C)CCN(C)C2CCCC2)n1`, the INHIBITION is on record as 28%.
Consider `CN(C)C(=O)CN1CCCC(c2cncc(-c3cccc(Cl)c3)n2)C1` (stereo unspecified), for which the INHIBITION is listed as 49.6%.
Regarding `CCOCC(=O)NCC(Cc1cccc(F)c1)N1CCCCC1=O` (stereo unspecified), the INHIBITION is -88%.
On to `O=C(c1cc(Cl)ccc1F)N1CCCC1Cn1cccn1` (stereo unspecified), for which the INHIBITION is reported as -101%.
Turning to `Cc1cc(C)n(CC(C)NCCN2CCc3ccccc32)n1` (stereo unspecified), the INHIBITION was determined as 54.7%.
The result for `CC(C)(C)OC(=O)NC(C)(C(N)=O)c1cccc(Cl)c1` (stereo unspecified) reads -135%.
For `Cc1nc(C2CCCN2Cc2nnc(C3CC3)o2)no1` (stereo unspecified), the INHIBITION is recorded as -171%.
Consider `COc1ncccc1CNCc1c(C(C)C)nn(C)c1OC`, for which the INHIBITION is -29.9%.
Regarding `Cc1cccc(C2(CNC(=O)C(C)NC(N)=O)CCCC2)c1` (stereo unspecified), the INHIBITION amounted to 69.9%.
For `Cn1cc(-c2nc(CN3CCN(CCO)CC3)cs2)cn1` the value was -59.9%; for `CCc1nc(C2CCCN2CCS(=O)(=O)c2ccccc2)no1` (stereo unspecified), 60%; for `COc1ccc(CCN2CCCC(CN(C)Cc3[nH]cnc3C)C2)cc1` (stereo unspecified), -4.52%.
For the compound `c1ncc(Nc2nccc(C3CCCCN3CC3CCCCC3)n2)cn1` (stereo unspecified), the INHIBITION turned out to be 52%.
On to `Cc1cc(C(=O)N2CC[C@@]3(O)CCN(S(C)(=O)=O)C[C@H]3C2)c(C)n1C`, for which the INHIBITION was -156%.
Turning to `Cc1cccc(CN2CCC3(CCCN(Cc4cnn(C)c4)C3)C2)n1` (stereo unspecified), the INHIBITION is -21.5%.
As to `CN1CCC(CCc2ccnc(NC(=O)c3ccccn3)c2)CC1`, the INHIBITION is -102%.
Take `c1ccc(-c2cc(CNCCN3CCCC3)c3nnnn3c2)cc1`: the INHIBITION is -1.88%.
As for `COc1ccccc1N1CCC(CNCc2c(C)nn(C)c2OC)C1` (stereo unspecified), the INHIBITION was 53.5%.
The result for `CCN(C(=O)CN1CCCN(c2nc(C)ns2)CC1)C1CC1` reads -126%; that for `COc1ncccc1CN1C[C@@H]2COC[C@]2(COc2cccnc2)C1`, -33.8%.
Regarding `CC(C)c1noc(CN2CCN(C(=O)c3cccnc3O)CC2)n1`, the INHIBITION turned out to be -63.3%.
Take `Cn1cc(CNC2CCCOc3c2ccc2ccccc32)cn1` (stereo unspecified): the INHIBITION is on record as 63.1%.
Consider `CN1CC(c2ccccc2)CC2(CCN(C(=O)c3ccccc3)CC2)C1` (stereo unspecified), for which the INHIBITION is recorded as 18.1%.
Take `Cc1ccccc1OCC1CCCN(C(=O)CNC(=O)N(C)C)C1` (stereo unspecified): the INHIBITION was -158%.
Turning to `CCOc1cc(C=Cc2ncc(C(=O)NC)s2)ccc1OC`, the INHIBITION is 25.6%.
As for `CCOCCC1(C(=O)N2CCCC(c3ncc[nH]3)C2)CCCC1` (stereo unspecified), the INHIBITION is -71.1%.
On to `N#CC1CCCN(c2ncnc3c2CCN(Cc2ccccc2)CC3)C1` (stereo unspecified), for which the INHIBITION is -71.7%.
With `Cc1nc(C)c(C(C)NCc2c(C)nn(CC(C)C)c2N(C)C)s1` (stereo unspecified), the INHIBITION is reported as -40.1%.
Take `CCS(=O)(=O)N1CCCC2(COCCN(c3ccccn3)C2)C1` (stereo unspecified): the INHIBITION was -1.4%.
In the case of `CC(CNC(=O)c1cnc[nH]1)Oc1ccccc1Br` (stereo unspecified), the INHIBITION is recorded as -61.4%.
Consider `Cc1cccc(C(C)C)c1NC(=O)CN(C)C(C)c1nccs1` (stereo unspecified), for which the INHIBITION is listed as 10.7%.
As to `CN(C)c1nc(NCCc2ccccn2)ncc1F`, the INHIBITION is listed as -447%.
Regarding `Cc1nc(C)n(CC2CCCN2Cc2nc3ccccc3nc2C)n1` (stereo unspecified), the INHIBITION is 31.2%.
With `Cc1noc(C)c1CN1CC[C@H](OCC2CC2)[C@@H](Cc2ccccc2)C1`, the INHIBITION was found to be 62.1%.
The result for `Cc1cc(C(N)=O)c2c(Br)cccc2n1` reads -105%; that for `N#Cc1ccnc(NCc2cc3n(n2)CCCN(C(=O)C2CCC2)C3)c1`, -89.1%; that for `CN(Cc1ccccc1)S(=O)(=O)N1C[C@H](C2CC2)[C@@H](N)C1`, 58%.
Turning to `Cc1n[nH]c(C)c1C1COCCN1c1ncnc2sccc12` (stereo unspecified), the INHIBITION was -34.7%.
The result for `CC(C(=O)N1CCc2sccc2C1)N1CCCN(C2CC2)CC1` (stereo unspecified) reads 22.7%.
Turning to `COCCN1C[C@@H]2[C@@H](OC)CCN(Cc3ccco3)[C@@H]2C1`, the INHIBITION is recorded as -1.85%.
In the case of `Cc1nc(C)n(CC2CCCN2Cc2nc(-c3cccs3)no2)n1` (stereo unspecified), the INHIBITION is 23.3%.
As to `Clc1ccc(CN2CCC(C3CCN(Cc4cccnc4)CC3)C2)cc1` (stereo unspecified), the INHIBITION is reported as 64.4%.
For `CC(=O)N1CCN(CC(C)(O)c2cccc(C(F)(F)F)c2)CC1` (stereo unspecified) the value was -10.4%; for `CC(C)N(C)[C@@H]1CCN(Cc2ccoc2)[C@H]1Cc1ccccc1`, 13.7%.
The result for `CCN(CCS(=O)(=O)c1ccc(Cl)cc1)Cc1ccc(OC)c(OC)c1` reads -18.6%; that for `COc1ncccc1CNCc1c(C(C)C)nn(C)c1N(C)C`, 11%.
The result for `CN1CCC2(CCCN(S(=O)(=O)c3ccc(-c4cnco4)s3)C2)C1` (stereo unspecified) reads 52.1%; that for `CCN1CCCC(O)(CNCc2ccccc2F)C1` (stereo unspecified), 40.6%; that for `CO[C@@H]1CCN(Cc2cccs2)[C@H]1Cc1ccncc1`, -27.7%.
Regarding `CC(C)CSCCCNC(=O)C1CCC1`, the INHIBITION was -47.5%.
For the compound `Cc1cc(F)ccc1CN1CCCC2(C1)OCCO2`, the INHIBITION is given as -67.8%.
